Experimental data from PubChem BioAssay AID1159580 (chemical genetic matrix, 2015).
Hit rate of the full screen: of about 5,500 compounds, about 2,000 (36%) were called active. Another 18% or so got no clear call; they are omitted. The list shows a part of the results. A number with no mark means an inactive call. No stated cut-off is given here; in the data, active means normalized growth mostly below about 0.91 (no sharp cut-off); inconclusive means no clear call, values can overlap the other calls; inactive means mostly above about 0.92.

Assay: chemical genetic growth profiling, strain panel (AID 1159580);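 further: tested at 20 µM; growth read once vehicle control cultures reached saturation at 30 °C; 1 = growth at the plate median or of vehicle wells; lower values mean less growth of the strain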
Conditions: S. cerevisiae deletion strains, growth OD
[1] = locus YAR019C, strain CDC15, active compounds read low
[2] = locus YBL105C, strain PKC1, active compounds read low
[3] = locus YBR135W, strain CKS1, active compounds read low
[4] = locus YBR136W, strain MEC1, active compounds read low
[5] = locus YBR160W, strain CDC28, active compounds read low
[6] = locus YDL017W, strain CDC7, active compounds read low
[7] = locus YDL028C, strain MPS1, active compounds read low
[8] = locus YDL101C, strain DUN1, active compounds read low
[9] = locus YDL108W, strain KIN28, active compounds read low
[10] = locus YDL132W, strain cdc53, active compounds read low
[11] = locus YDL214C, strain PRR2, active compounds read low
[12] = locus YDR052C, strain DBF4, active compounds read low
[13] = locus YDR054C, strain cdc34, active compounds read low
[14] = locus YDR226W, strain ADK1, active compounds read low
[15] = locus YDR477W, strain SNF1, active compounds read low
[16] = locus YER123W, strain YCK3, active compounds read low
[17] = locus YER133W, strain GLC7, active compounds read low
[18] = locus YFL009W, strain cdc4, active compounds read low
[19] = locus YFL029C, strain CAK1, active compounds read low
[20] = locus YFR003C, strain YPI1, active compounds read low
[21] = locus YFR019W, strain FAB1, active compounds read low
[22] = locus YFR028C, strain CDC14, active compounds read low
[23] = locus YGR040W, strain KSS1, active compounds read low
[24] = locus YGR052W, strain FMP48, active compounds read low
[25] = locus YGR092W, strain DBF2, active compounds read low
[26] = locus YHR030C, strain SLT2, active compounds read low
[27] = locus YHR079C, strain IRE1, active compounds read low
[28] = locus YHR082C, strain KSP1, active compounds read low
[29] = locus YHR205W, strain SCH9, active compounds read low
[30] = locus YIL147C, strain SLN1, active compounds read low
[31] = locus YJL095W, strain BCK1, active compounds read low
[32] = locus YJL128C, strain PBS2, active compounds read low
[33] = locus YJL157C, strain FAR1, active compounds read low
[34] = locus YJR016C, strain ILV3, active compounds read low
[35] = locus YJR066W, strain TOR1 (second series), active compounds read low
[36] = locus YJR066W, strain TOR1, active compounds read low
[37] = locus YKL048C, strain ELM1, active compounds read low
[38] = locus YKL067W, strain YNK1, active compounds read low
[39] = locus YKL101W, strain HSL1, active compounds read low
[40] = locus YKL193C, strain SDS22, active compounds read low
[41] = locus YKL203C, strain TOR2, active compounds read low
[42] = locus YLR113W, strain HOG1, active compounds read low
[43] = locus YLR133W, strain CKI1, active compounds read low
[44] = locus YLR403W, strain SFP1, active compounds read low
[45] = locus YML070W, strain DAK1, active compounds read low
[46] = locus YMR001C, strain CDC5, active compounds read low
[47] = locus YMR205C, strain PFK2 (second series), active compounds read low
[48] = locus YMR277W, strain FCP1, active compounds read low
[49] = locus YNL006W, strain LST8, active compounds read low
[50] = locus YNL020C, strain ARK1, active compounds read low
[51] = locus YNL161W, strain CBK1, active compounds read low
[52] = locus YNL183C, strain NPR1, active compounds read low
[53] = locus YNL207W, strain RIO2, active compounds read low
[54] = locus YNL222W, strain SSU72, active compounds read low
[55] = locus YNL307C, strain MCK1 (second series), active compounds read low
[56] = locus YOL078W, strain AVO1, active compounds read low
[57] = locus YOL136C, strain PFK27, active compounds read low
[58] = locus YOR061W, strain CKA2, active compounds read low
[59] = locus YOR329C, strain SCD5, active compounds read low
[60] = locus YPL031C, strain PHO85, active compounds read low
[61] = locus YPL153C, strain RAD53, active compounds read low
[62] = locus YPL204W, strain HRR25, active compounds read low
[63] = locus YPL209C, strain IPL1, active compounds read low
[64] = locus YPL256C, strain CLN2, active compounds read low
[65] = locus YPR025C, strain CCL1, active compounds read low
[66] = locus YPR106W, strain ISR1, active compounds read low
[67] = locus YPR111W, strain DBF20, active compounds read low
[68] = strain NNK1, active compounds read low
[69] = strain TSCII, active compounds read low

O=C(CCn1c(=O)oc2ccccc21)Sc1ccc(Cl)cc1Cl
normalized growth [1]: 0.894
normalized growth [2]: 0.935
normalized growth [3]: 0.914
normalized growth [4]: 0.913
normalized growth [5]: 0.895 (active)
normalized growth [6]: 0.942
normalized growth [7]: 0.884 (active)
normalized growth [8]: 0.971
normalized growth [9]: 0.897
normalized growth [10]: 0.9
normalized growth [11]: 0.359 (active)
normalized growth [12]: 0.936
normalized growth [13]: 0.748 (active)
normalized growth [14]: 0.899
normalized growth [15]: 0.222 (active)
normalized growth [16]: 0.278 (active)
normalized growth [17]: 0.435 (active)
normalized growth [18]: 0.905
normalized growth [19]: 0.878
normalized growth [20]: 0.917
normalized growth [21]: 0.311 (active)
normalized growth [22]: 0.914
normalized growth [23]: 0.289 (active)
normalized growth [24]: 0.306 (active)
normalized growth [25]: 0.164 (active)
normalized growth [26]: 0.149 (active)
normalized growth [27]: 0.253 (active)
normalized growth [28]: 0.281 (active)
normalized growth [29]: 0.286 (active)
normalized growth [30]: 0.92
normalized growth [31]: 0.229 (active)
normalized growth [32]: 0.907
normalized growth [33]: 0.503 (active)
normalized growth [34]: 0.915
normalized growth [35]: 0.197 (active)
normalized growth [36]: 0.227 (active)
normalized growth [37]: 0.745 (active)
normalized growth [38]: 0.597 (active)
normalized growth [39]: 0.433 (active)
normalized growth [40]: 0.903
normalized growth [41]: 0.348 (active)
normalized growth [42]: 0.221 (active)
normalized growth [43]: 0.387 (active)
normalized growth [44]: 0.205 (active)
normalized growth [45]: 0.519 (active)
normalized growth [46]: 0.911
normalized growth [47]: 0.662 (active)
normalized growth [48]: 0.873 (active)
normalized growth [49]: 0.91
normalized growth [50]: 0.383 (active)
normalized growth [51]: 0.923
normalized growth [52]: 0.249 (active)
normalized growth [53]: 0.908
normalized growth [54]: 0.892
normalized growth [55]: 0.196 (active)
normalized growth [56]: 0.918
normalized growth [57]: 0.45 (active)
normalized growth [58]: 0.334 (active)
normalized growth (locus YOR231W, strain MKK1, active compounds read low): 0.251 (active)
normalized growth [59]: 0.936
normalized growth [60]: 0.342 (active)
normalized growth [61]: 0.216 (active)
normalized growth [62]: 0.402 (active)
normalized growth [63]: 0.922
normalized growth [64]: 0.255 (active)
normalized growth [65]: 0.923
normalized growth [66]: 0.944
normalized growth [67]: 0.92
normalized growth [68]: 0.935
normalized growth [69]: 0.898

O=C(CCn1c(=O)oc2ccccc21)Sc1ccc(C(F)(F)F)cc1
normalized growth [1]: 0.931
normalized growth [2]: 0.962
normalized growth [3]: 0.957
normalized growth [4]: 0.941
normalized growth [5]: 0.951
normalized growth [6]: 0.967
normalized growth [7]: 0.925
normalized growth [8]: 0.975
normalized growth [9]: 0.94
normalized growth [10]: 0.965
normalized growth [11]: 0.793
normalized growth [12]: 0.961
normalized growth [13]: 0.936
normalized growth [14]: 0.951
normalized growth [15]: 0.742
normalized growth [16]: 0.677
normalized growth [17]: 0.876
normalized growth [18]: 0.917
normalized growth [19]: 0.937
normalized growth [20]: 0.97
normalized growth [21]: 0.942
normalized growth [22]: 0.958
normalized growth [23]: 0.7
normalized growth [24]: 0.774
normalized growth [25]: 0.473 (active)
normalized growth [26]: 0.318 (active)
normalized growth [27]: 0.479 (active)
normalized growth [28]: 0.781
normalized growth [29]: 0.792
normalized growth [30]: 0.935
normalized growth [31]: 0.838
normalized growth [32]: 0.929
normalized growth [33]: 0.703
normalized growth [34]: 0.966
normalized growth [35]: 0.418 (active)
normalized growth [36]: 0.587
normalized growth [37]: 0.897
normalized growth [38]: 0.779
normalized growth [39]: 0.834
normalized growth [40]: 0.955
normalized growth [41]: 0.937
normalized growth [42]: 0.848 (active)
normalized growth [43]: 0.779
normalized growth [44]: 0.799
normalized growth [45]: 0.879
normalized growth [46]: 0.938
normalized growth [47]: 0.882
normalized growth [48]: 0.919
normalized growth [49]: 0.954
normalized growth [50]: 0.783
normalized growth [51]: 0.962
normalized growth [52]: 0.778
normalized growth [53]: 0.949
normalized growth [54]: 0.935
normalized growth [55]: 0.557 (active)
normalized growth [56]: 0.951
normalized growth [57]: 0.851
normalized growth [58]: 0.607 (active)
normalized growth (locus YOR119C, strain RIO1, active compounds read low): 0.922
normalized growth [59]: 0.965
normalized growth [60]: 0.732
normalized growth [61]: 0.552 (active)
normalized growth [62]: 0.813
normalized growth [63]: 0.971
normalized growth [64]: 0.83 (active)
normalized growth [65]: 0.956
normalized growth [66]: 0.956
normalized growth [67]: 0.93
normalized growth [68]: 0.96
normalized growth [69]: 0.931
